# Hck-Nef inh – inhibitors of Nef-activated human Hck kinase, primary screen, biochemical, Z-Lyte FRET, 384-well, Hck-YEEI; Tyrosine-protein kinase HCK (Homo sapiens), P08631; Recombinant Hck-YEEI plus Nef, Z-Lyte FRET kinase assay; inhibition, % at 20 µM; 0.68% of 220,000 active;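 active = Hck-Nef kinase inhibition above about 50%, limit read from the data; inactive = inhibition below that limit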;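 note: 0% = DMSO with Hck plus Nef and 100% = Hck alone without Nef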
# LYPLA1 counter – LYPLA1 inhibitors, primary screen, counter-screen for PME1 inhibitor project, biochemical, fluorescence polarization, FP-Rh probe ABPP; Acyl-protein thioesterase 1 (Homo sapiens), O75608; recombinant LYPLA1; inhibition, % at 5.9 µM; 0.16% of 320,000 active; AID 2174, 2009;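 active = inhibition above the mean of all tested compounds plus 3 SD, set per campaign, cut at about 14% in these data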;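 note: inhibitors block serine hydrolase probe labeling of LYPLA1 so polarization falls; 0% = enzyme with DMSO and 100% = wells lacking LYPLA1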
# PREPL inh – PREPL enzyme inhibitors, primary screen, biochemical, fluorescence polarization; Prolyl endopeptidase-like (Homo sapiens), Q4J6C6; recombinant PREPL, fluorescence polarization activity-based probe; inhibition, % at 5.96 µM; 0.68% of 320,000 active; AID 2751, 2010; in the data active = inhibition above about 43%;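 note: 0% = enzyme with DMSO and 100% = wells lacking enzyme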
# Rin1 Abl inh – inhibitors of Rin1-Abl protein binding, primary screen, biochemical, TR-FRET | 0.4% of 360,000 active | inhibition, % at 7.35 µM; in the data active = inhibition above about 5%, passing the limit was not always enough
# p97 ATPase inh – inhibitors of human p97 ATPase, primary screen, biochemical; Transitional endoplasmic reticulum ATPase (Homo sapiens), P55072; recombinant p97 ATPase, Kinase-Glo ATP luminescence, 3 h; inhibition, % at 8 µM; 0.42% of 220,000 active; in the data active = inhibition above about 15%;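 note: 0% = DMSO vehicle and 100% = wells lacking enzyme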
# LYPLA2 counter – LYPLA2 inhibitors, primary screen, counter-screen for PME1 inhibitor project, biochemical, fluorescence polarization, FP-Rh probe ABPP; recombinant LYPLA2; inhibition, % at 5.9 µM; 0.38% of 320,000 active;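 active = inhibition above the screen-wide mean plus 3 SD, limit set per campaign, cut at about 26% in these data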;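 note: 0% = LYPLA2 with DMSO and 100% = wells lacking LYPLA2 enzyme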
# Rin1 Abl conf – Rin1-Abl binding inhibitor retest, confirmation, biochemical, TR-FRET | shares compounds with Rin1 Abl inh | purified proteins | inhibition, % at 7.35 µM | 49% of 1,300 active; in the data active = inhibition above about 6.5%
# GFP quench-1 – GFP fluorescence inhibitors and quenchers, artefact control for Rin1-Abl interaction inhibitor project, biochemical; shares compounds with Rin1 Abl inh; inhibitors/quenchers counterscreen; inhibition, % at 6.75 µM; 8.5% of 1,300 active; AID 602125, 2011; in the data active = inhibition above about 6.5%;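 note: ABL1-eGFP fusion protein alone without its partner RIN1-SBP; 0% = protein with vehicle and 100% = wells lacking protein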
# GFP quench DR – GFP fluorescence inhibitors and quenchers, dose response, artefact control for Rin1-Abl interaction inhibitor project, biochemical. shares compounds with Rin1 Abl inh. GFP fluorescence interference/quenching counterscreen. IC50, µM. 230 tested, under 10 active. AID 602182, 2012;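 note: ABL1-eGFP fusion protein alone without its RIN1 binding partner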
# GFP quench-2 – GFP fluorescence inhibitors and quenchers, late-stage follow-up, artefact control for Rin1-Abl interaction inhibitor project, biochemical, dose response; IC50, µM; AID 602397, 2012; GFP fluorescence quenching counterscreen; 25 tested, under 10 active; shares compounds with Rin1 Abl inh
# An asterisk follows results filed as active; . = not tested or not shown. Only some compounds are listed: those with a hit (about 1.7% of all), similar ones and a draw of the others. Unless noted, the rule behind the calls is not given here.
SMILES,Hck-Nef inh,LYPLA1 counter,PREPL inh,Rin1 Abl inh,p97 ATPase inh,LYPLA2 counter,Rin1 Abl conf,GFP quench-1,others
CCOC(=O)c1ccc(NC(=O)COc2ccccc2OC)cc1,1,-1,-4,2,-2,-3,.,.,
COc1ccc(SCCCn2c(=O)c3c(ncn3C)n(C)c2=O)cc1,.,-3,-11,7.7*,.,0,0,1,
Cc1ccc2nc(C3CCCCC3)[nH]c2c1,.,1,-6,1,.,2,.,.,
CC(=O)OCCN(CCCn1c(-c2ccncc2)nc2ccccc21)c1nc(CN2CCCCC2)cs1,.,1,28,8.4*,.,8,2,0,
O=C(CCS(=O)(=O)c1ccccc1Cl)NCCC1=CCCCC1,.,2,1,0,.,3,.,.,
Cc1ccc2[nH]c3c(c2c1)CCC3=O,3,5,5,0,5,4,.,.,
CN(/N=C/c1ccc(O)cc1O)c1ncc(C(F)(F)F)cc1Cl,21,-2,20,8.6*,-3,-5,0,0,
CCCc1c(C(=O)Nc2cc(C)on2)cnn1-c1ccccc1,12,2,3,8.7*,3,2,-1,-1,
CCCc1ncc(CN2CCC(C(=O)Nc3cccc(-c4cscn4)c3)CC2)cn1,.,-1,10,36*,.,1,19*,0,GFP quench DR=>68
O=C(NNC(=O)C1CCN(c2ncccn2)CC1)c1ccc(F)cc1,.,-1,-3,3,.,3,.,.,
CC[C@]12c3[nH]c4ccc(Cl)cc4c3CCN1C(=O)[C@@H](CC(=O)NCCc1ccccn1)C[C@@H]2C(=O)N1CCN(C(=O)c2ccco2)CC1,.,.,.,2,.,.,.,.,
CC(=O)NC(c1ccc(N(C)C)cc1)c1cc(Cl)c2cccnc2c1O (stereo not given),.,.,.,6.6*,.,.,6.9*,2,
O=C(c1ccccc1)c1cc([N+](=O)[O-])ccc1N1CCCC1,-1,2,1,0,0,4,.,.,
Cc1cc(C(=O)Nc2c[nH]c(=O)[nH]c2=O)ccc1[N+](=O)[O-],13,-2,2,10*,1,7,-1,-1,
O=C(Cc1ccc(NC(=O)C2CCN(C(=O)C3CCCCC3)CC2)cc1)Nc1ccc(C(=O)N2CCOCC2)cc1,.,.,.,39*,.,.,44*,0,GFP quench DR=>68;GFP quench-2=>68
O=C(O)c1cccnc1SCc1cn2cc(Cl)ccc2n1,3,0,11,-5,9,5,.,.,
O=C(CC1SCCNC1=O)Nc1cccc(Cl)c1 (stereo not given),-7,-1,4,9.6*,3,1,19*,0,GFP quench DR=>68
CCOc1ccc(CCNC(=O)CN2C(=O)c3cccnc3Oc3ccc(Cl)cc32)cc1,.,-1,-10,26*,.,1,24*,-2,GFP quench DR=>68
CCOC(=O)C1=C(COC(=O)CSc2ccc(C)cc2)NC(=O)NC1C (stereo not given),.,-1,4,2,.,7,.,.,
Cc1noc(NS(=O)(=O)c2ccc(NC(=O)c3cc4ccccc4o3)cc2)c1C,.,.,26,-1,.,.,.,.,
O=C(N/N=C/c1cccnc1)c1ccc(O)cc1,.,-3,5,1,.,-1,.,.,
O=C(NNC(=O)c1cncc(Br)c1)c1ccncc1,.,-5,9,-1,.,0,.,.,
CCc1c(N)nc(N)nc1Nc1ccccc1C,.,.,.,3,.,.,.,.,
COC(=O)c1ccc(CSc2nnc(-c3c[nH]c4ccccc34)n2C)o1,1,2,4,26*,-1,2,32*,0,GFP quench DR=>68
O=C(c1cc(COc2cccc3cccnc23)on1)N1CCC[C@H]1CO,.,.,.,54*,.,.,50*,-1,GFP quench DR=>67;GFP quench-2=>68
SMILES,Hck-Nef inh,LYPLA1 counter,PREPL inh,Rin1 Abl inh,p97 ATPase inh,LYPLA2 counter,Rin1 Abl conf,GFP quench-1,others
COc1ccc(Cn2c(=O)[nH]c3cc(C(=O)NC4CCN(Cc5ccccc5)CC4)ccc32)cc1,24,-1,-24,12*,7,5,16*,-1,
O=C(NC1CCCC1)c1cc(S(=O)(=O)N2CCCC2)ccc1Cl,.,2,13,7.6*,.,2,-1,0,
NS(=O)(=O)c1ccc(CNC(=O)c2ccc(NS(=O)(=O)c3cccs3)cc2)cc1,.,.,17,-2,.,.,.,.,
O=C(N/N=C/c1cccnc1)c1cc(O)c(O)c(O)c1,.,-5,-7,62*,.,-8,74*,21*,
COC(=O)c1ccc(CSc2nnc(CNC(=O)c3ccccc3F)o2)o1,1,4,-2,8.5*,0,9,11*,1,
CCOC(=O)[C@@H]1[C@H]2COc3ccc(Br)cc3[C@H]2N2C(=O)N(c3ccc(F)cc3)C(=O)[C@@]12C,.,1,-12,4,.,4,.,.,
COCCN(C(=O)COC(=O)C1CCC(C(C)(C)C)CC1)c1c(N)n(Cc2ccccc2)c(=O)[nH]c1=O (stereo not given),.,3,18,3,.,1,.,.,
CN(C(=O)c1ccc(NC(=O)Cc2ccc(NC(=O)C3CCN(C(=O)C4CCCC4)CC3)cc2)cc1)C1CCCC1,.,.,.,22*,.,.,27*,-1,GFP quench DR=>67
CN(C)S(=O)(=O)N(CC(=O)N1CCN(Cc2ccccc2)CC1)c1ccccc1,15,1,-6,-1,-1,3,.,.,
O=C(NNC(=O)c1ccccc1O)c1ccc(S(=O)(=O)Nc2ccccc2)cc1,.,1,10,-6,.,-4,.,.,
CCOC(=O)c1c(C)n(-c2ccccc2)c2ccc(OCCN(C)C)cc12,.,1,12,1,.,-11,.,.,
